Reference: the OligoGym collection

Each sequence was assayed against SSU72 (assay: pooled miR-30 sensor sort-seq; sequence = guide strand). Conditions: shRNA.

Row | Sequence | sensor-assay potency score (higher = more potent)
1 | TTTCCTAAGAAGATCATTGTAC | 0.179
2 | ATGAACAACAGGAAGCTCCAGA | -0.247
3 | TTTGAAATCATAAACATTGGGC | 0.0382
4 | TTGTACATCTGGTCATATGTGG | 0.225
5 | AACTTTGTAATCAATATCCTGC | 0.0512
6 | TAAACATTGGGCTTGTCGGGAG | -0.587
7 | AAGAAGATCATTGTACATCTGG | 0.705
8 | ATAAACATTGGGCTTGTCGGGA | -0.564
9 | TAGAGTTCTTTGTCTTTCCTAA | -0.0441
10 | TCATACACTCTCTCTTCGCAAG | -1.24
11 | TTCTGGAATCTTTCTGGCCGGG | -0.713
12 | TCGTTCTCCATGTCTTCCGTGT | -0.416

What follows are sequences tested against SSX3 in the same assay as above. Conditions: shRNA.

Row | Sequence | sensor-assay potency score (higher = more potent)
13 | TATTACGCATGAAAGATGGGAG | 0.05
14 | TAACAGAATGACACACTTCAAG | -1.11
15 | CATCTGAGGACGTTGAACCTGA | -0.724
16 | TTCTCCGAGACTTTCATCTTTT | -0.696
17 | TTGTATCTTCTCTGGTATTTGA | -1.1
18 | TTGAACCTGATTCCCACGGTTA | -0.528
